Drawing on the supplement of paper PMC5940239, this text covers IC90 for 38 molecules.

Molecules are shown by their SMILES.

As usually defined, the IC90 is the concentration needed for an effect of 90%.

The test system of this test is Madurella mycetomatis MM55. Briefly: IC90; higher = less potent. The note with it: 7 days.
Consider `O=C(c1ccco1)N(CCCn1ccnc1)c1nc2c(Cl)cccc2s1`, for which the IC90 was 94 µM. `O=C(Nc1ccc(N2CCNCC2)nc1)c1oc(-c2ccccc2)nc1C(F)(F)F`: the IC90 is 85.3 µM.

In turn, `O=C1COCc2ccc(Br)cc2N1Cc1ccc(C(F)(F)F)cc1` had an IC90 of 95.4 µM.

Turning to `CN1CCC(NCc2cccc(-c3ccc(S(=O)(=O)NCc4ccccc4)cc3)c2)CC1`, the IC90 stood at 92 µM. Regarding `COc1ccccc1CNC(=O)c1cc(C2CC2)nc2c1cnn2C(C)C`, the IC90 worked out at 88.8 µM. `O=C(c1cc2ccccc2o1)N1CCN(Cc2ccc3c(c2)OCO3)CC1` came in with an IC90 of 87.5 µM. As to `CNCCC(Oc1ccc(C(F)(F)F)cc1)c1ccccc1` (stereo not drawn), the IC90 was 18.6 µM. Next, `CC(C)=CCC/C(C)=C\CNCCNC1C2CC3CC(C2)CC1C3` (stereo not drawn): 19.8 µM; `Cc1ncc(-c2ccnc(Nc3ccc(S(C)(=O)=O)cc3)n2)n1C(C)C`: 96.9 µM.

In turn, `COc1cccc(-n2nnnc2S(C)(=O)=O)c1` gave an IC90 of 92.6 µM. `CCC(Sc1nc2ccccc2o1)C(=O)Nc1nccs1` (stereo not drawn) gave an IC90 of 56.5 µM. `O=C(Nc1ccc(N2CCNCC2)cc1)c1ccn2ncc(-c3cccc(Cl)c3)c2n1`: the IC90 came to 4.9 µM. `c1ccc(Oc2ccc(-c3cc(N4CCNCC4)[nH]n3)cc2)cc1` displayed an IC90 of 81.3 µM. As for `O=C(c1ccc(F)cc1)N(CCNc1ccccc1)c1ccccc1`, the IC90 came out at 100 µM. In turn, `CNC(=O)c1nn(C)c2c1C(C)(C)Cc1cnc(Nc3ccc(N4CCN(C)CC4)cc3)nc1-2` displayed an IC90 of 21.5 µM. As for `Cc1ccc(NC(=O)CC2COc3ccccc3O2)cc1Cl` (stereo not drawn), the IC90 amounted to 91.3 µM. For `Cc1cc(C)n(-c2ccc(NC(=O)C3CCN(Cc4cnc(C)s4)CC3)cc2)n1`, the IC90 stood at 92.5 µM.

Regarding `Cc1cc(OCC(=O)NCc2ccccc2)c2cc(Br)ccc2n1`, the IC90 was 100 µM. `Cc1ccc2[nH]c(C3CCCNC3)c(-c3ccncc3)c2c1` (stereo not drawn) yielded an IC90 of 89.4 µM.

With `COc1cncc(-c2cncc(N3CCN(c4ccncc4)CC3)n2)c1`, the IC90 came to 52.1 µM. Molecule `Cc1nn(C(=O)Nc2cccc(C(F)(F)F)c2)c(C)c1Sc1ncccn1` returned an IC90 of 94 µM. Consider `O=C(NCCc1ccccc1)c1cc(-c2cccnc2)cnc1NCC1CC1`, for which the IC90 was 92.4 µM. `CN(C)c1cc(NC(=O)Nc2ccccc2)c2ccccc2n1` yielded an IC90 of 59.1 µM.

In turn, `COc1ccc(OC(C)C(=O)Nc2ccc(Cl)cc2C)cc1` (stereo not drawn) had an IC90 of 54.5 µM. For the molecule `COc1cc(C2=NCCN2)cc2cc(-c3ccc(C4=NCCN4)cc3)oc12`, the IC90 stood at 88.8 µM. Regarding `COC(=O)C1=C(C)NC(C)=C(C(=O)OC(C)C)C1c1cccc2nonc12` (stereo not drawn), the IC90 worked out at 87.6 µM.

For the molecule `O[C@@H](c1cc(C(F)(F)F)nc2c(C(F)(F)F)cccc12)[C@H]1CCCCN1`, the IC90 was found to be 71.5 µM. `CC(C)(C(=O)Nc1ccc(F)cc1)n1cc(-c2ccccc2F)cn1` registered an IC90 of 96.1 µM. On to `Cc1cccc(Cn2ccc(NC(=O)c3ccc4c(c3)OCO4)n2)c1`, for which the IC90 was found to be 90.7 µM.

For `OCc1ccc(-c2cncc(Nc3cccc(Cl)c3)c2)cc1`, the IC90 turned out to be 98.2 µM. `O=C(COc1cccc(F)c1)Nc1nc(-c2ccccn2)cs1` registered an IC90 of 16.1 µM. In turn, `CC(C)n1nc(-c2cc3c(Cl)cccc3[nH]2)c2c(N)ncnc21` showed an IC90 of 89 µM.

Regarding `N=C(N)Nc1ccc(-c2ccc(-c3ccc(N=C(N)N)c(Cl)c3)o2)cc1Cl`, the IC90 is 88.5 µM. Next, `O=C(NC1CC1)c1ccc(N2CCOc3ccc(Cl)cc32)s1`: 51.8 µM. Turning to `CCN(CC)CCCCCCNc1cc(OC)cc2c(C)ccnc12`, the IC90 worked out at 17.8 µM.

With `Cc1[nH]c2ccccc2c1C(c1cccs1)N1CCN(C)CC1` (stereo not drawn), the IC90 came out at 47 µM. As for `COc1ccc(-c2cc(NC(=O)c3ccc(F)cc3Cl)ccc2OC)cc1`, the IC90 amounted to 53 µM. The molecule `O=C(Nc1nnc(-c2ccc(Cl)cc2)o1)c1cccc(C(F)(F)F)c1` came in with a 90% effect concentration (IC90) of 39.2 µM.
